Drawing on PubChem BioAssay (NCI), this text covers growth for 15 molecules.

Assay in all cases: NCI-60 one-dose screen, 48 h (100 = growth as untreated, 0 = no growth, -100 = all killed)
What all share (details): 10 µM unless noted

Assay [1] concerns SR leukemia.
Assay [2] has as its system RPMI-8226 leukemia.
The subject of assay [3] is OVCAR-8 ovarian.
Assay [4] deals with OVCAR-5 ovarian.
Assay [5] deals with OVCAR-4 ovarian.
Assay [6] concerns SK-OV-3 ovarian.
For assay [7], the system named is OVCAR-3 ovarian.
Assay [8] concerns HS 578T breast.
Assay [9] has as its system NCI/ADR-RES ovarian.
In assay [10] the test system is IGROV1 ovarian.

The panel holds about 83,000 compounds, 20% with a hit somewhere; the sample as a whole holds those more often.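 The endpoint reported here, percent growth, reads 100 for growth as untreated, 0 for no net growth and -100 for all cells dead.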 Values without a mark were called inactive. The source made the active and inactive calls. How the source made its calls: active means growth percent below 10; inactive means the rest.

`Cc1ccccc1-c1cc(Cc2ccc(F)cc2)c(=O)[nH]n1`: the growth was -21.2% (active) in assay [1]; 50.9% in assay [2]; 90.4% in assay [3]; 106% in assay [4]; 103% in [5]; 98.2% in assay [6]. The results for the growth in assay [7], in assay [8] and in assay [9] were 104%, 99.9% and 102%, respectively.

In the case of `c1ccc(CCSc2ncnc3nc[nH]c23)cc1`, the growth in assay [1] is 52.8%; in assay [2], 82.1%; in assay [3], 66.9%; in [4], 114%; in assay [5], 84.8%; in assay [7], 116%. For the same molecule, the values for the growth in assay [8] and in assay [9] were 100% and 99.2%, respectively.

As for `Fc1ccccc1CSc1ncnc2nc[nH]c12`, the growth was 105% in [1]; 95.1% in assay [2]; 80.5% in assay [3]; 110% in assay [4]; 113% in [5]; 118% in [7]. Further, the growth was 111% in [8] and 114% in assay [9].

Consider `CN(C)c1ccc(-c2c(C#N)c(N)n3nc(N)c(C#N)c3c2C#N)cc1`, for which the growth in assay [1] is 62.1%; in assay [2], 32.2%; in assay [3], 83.7%; in assay [4], 63.7%; in assay [5], 101%; in assay [6], 71.3%. For the same molecule, the results for the growth in assay [7], in assay [8] and in assay [9] were 85.3%, 93.2% and 90.4%, respectively.

Consider `CC(C)Cc1ccc(C(C)C(=O)NCc2c[nH]c3ccc(Cl)cc23)cc1` (centres undefined), for which the growth in [1] was 80.5%; in assay [2] it was 78.5%; in assay [3], 93.4%; in [4], 98.9%; in assay [6] it was 98.9%; in [10], 86.9%. Moreover, the growth in assay [7] is 95.5%; in [8], 82.8%; in assay [9], 92.5%.

As for `CC(O)/C=C/C=C/C(O)CC/C=C/C(=O)NCC(C)(C)O` (centres undefined), the growth was 66.4% in assay [1]; 100% in [2]; 93.3% in assay [3]; 113% in assay [4]; 106% in assay [5]; 111% in assay [6]. For the same molecule, the growth was 99.8% in [8] and 109% in assay [9].

In the case of `CC(=O)OCC(=O)C1(O)C(C)CC2C3C=C(C)C4=Cc5c(cnn5-c5ccccc5)CC4(C)C3C(O)CC21C` (centres undefined), the growth in assay [1] was 2.76% (active); in assay [2], -18.3% (active); in [3], 44.9%; in assay [4], 25.3%; in assay [5], 43.2%; in assay [6] it was 43.1%. The results for the growth in [7] and in [9] were 11.5% and 35%, respectively.

Turning to `CC(C)(C)OC(=O)N1C/C(=C\c2ccoc2)C(=O)/C(=C/c2ccoc2)C1`, the growth in [1] was -8.41% (active); in assay [2], -23% (active); in assay [3], 101%; in assay [4], 97%; in [5], 100%; in [6] it was 99.5%. Further, the growth in assay [7] was 106%; in [8], 90.6%; in [9], 97.6%.

With `COc1cc(C(=O)/C=C/c2c(C)n([O-])c3ccc(Cl)cc3[n+]2=O)cc(OC)c1OC`, the growth is -5.8% (active) in assay [1]; -35.2% (active) in assay [2]; 23% in [3]; 86.6% in assay [4]; 70.7% in assay [5]; 87.3% in [6]. In addition, the growth in assay [7] is 23.2%; in assay [8], 86.3%; in [9], 39%.

As for `Cn1c(=O)c2[nH]c(CCCc3nc4c([nH]3)c(=O)n(C)c(=O)n4C)nc2n(C)c1=O`, the growth is 129% in [1]; 107% in [2]; 90.4% in assay [3]; 122% in assay [4]; 118% in assay [5]; 116% in assay [8]. Also, in assay [9], the growth was 109%.

With `O=C(Nc1ccc2cc3ccc(NC(=O)N4CCCCCC4)cc3nc2c1)N1CCCCCC1`, the growth in assay [1] was 8.09% (active); in assay [2], -36.8% (active); in [3] it was -28.3% (active); in [4], 4.88% (active); in [5], -44.8% (active); in assay [6] it was -36.7% (active). The growth in assay [7] is -69.2% (active); in assay [8], -33.2% (active); in [9] it was 36.7%.

In the case of `CC1(c2ccccc2)NC(=O)N(CC(=O)Nc2cccc(I)c2)C1=O` (centres undefined), the growth in assay [1] is 71.1%; in [2], 74.1%; in assay [3], 91.9%; in [4] it was 89.7%; in [5], 90.3%; in assay [6], 87.5%. The growth in [7] was 90.2%; in assay [8], 44.9%; in assay [9], 92.7%.

For `COc1ccc(C2CC(c3cccc(Nc4ccncc4)c3)=NN2c2cc(Cl)cc(Cl)c2)cc1` (centres undefined), the growth in assay [1] was 2.77% (active); in [2] it was 14.9%; in assay [3], -31.8% (active); in [4], 82.5%; in [5], 28.2%; in assay [6], 75%. The growth was 49% in assay [7], 56.7% in assay [8] and 66.8% in [9].

Regarding `COc1cc(C2CC(c3cccc(Nc4ccncc4)c3)=NN2c2cc(Cl)cc(Cl)c2)cc(OC)c1OC` (centres undefined), the growth is 0.528% (active) in [1]; -13.7% (active) in assay [2]; -8.55% (active) in assay [3]; 65.1% in assay [4]; 6.43% (active) in [5]; 76.2% in [6]. Besides, the results for the growth in [7], in assay [8] and in assay [9] were 3.71% (active), 0.285% (active) and 51.4%, respectively.

Take `COc1cc(/C=C/C(=O)c2c(C)oc3nc[nH]c(=O)c23)ccc1O`: the growth was 126% in [1]; 122% in assay [2]; 103% in assay [3]; 96.5% in assay [4]; 101% in assay [5]; 103% in [6]. The growth is 108% in assay [7], 93% in assay [8] and 101% in [9].
